About 79,000 compounds went through this panel and 15% of them were active in at least one assay; those are over-represented in the sample as a whole. Unmarked numbers belong to inactive results. Active and inactive are the calls of the source. Rule as the data show it: active = growth inhibition above about 70%; inactive = the rest.

This experiment is described as follows: NCI Yeast Anticancer Drug Screen. Data for the mec2-1 strain (AID 157). The note with it: S. cerevisiae mec2-1 strain, at 50.0 µM, hits give high values. In a few lines: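 Mutant yeast (mec2-1) grown with compound; growth inhibition relative to vehicle control reported.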
With `CN1CCCCCCCC(=O)C(OC(=O)c2ccc([N+](=O)[O-])cc2)CCCCCCC1` (stereo not given), the growth inhibition is 4.25%. In the case of `CN(C)Cc1c[nH]c2nc[nH]c(=O)c12` it was -31.4%.

`Cc1ccc2cc(N)ccc2c1`: the growth inhibition was 8.05%.

Regarding `S=C(NCCS)Nc1ccccc1`, the growth inhibition is -11.4%.

As for `O=C(O)CN(CC(=O)O)CC(=O)O`, the growth inhibition was -23.6%. For the compound `CC(C)=C1CCC/C1=N\Nc1ccc([N+](=O)[O-])cc1[N+](=O)[O-]`, the growth inhibition was -1.35%.

Turning to `CCCC(=O)NC(NC1CCCCC1)(C(=O)OCC)C(F)(F)F` (stereo not given), the growth inhibition is -0.15%. Turning to `O=S(=O)(O)c1cc2c3ccccc3ccc2c2ccccc12`, the growth inhibition was -5.35%.

For the compound `NC(=S)NNc1ccccc1`, the growth inhibition is -5.8%. In the case of `Cc1cc(N(CCC#N)CCC#N)ccc1/C=C(\NC(=O)/C=C/c1ccccc1)NC(=O)Nc1ccc(Cl)cc1` it was 2.75%; in that of `O=C(/C(=C\c1ccc(Cl)cc1)c1ccccc1)c1ccccc1`, -29.5%; in that of `COCCOCc1nc(C#N)c(N)o1`, 2.6%. In the case of `C/C(=N\NC(=O)c1ccncc1)c1cccc(Br)c1` it was 13.9%; in that of `c1ccc(CNC2CC3CCC2C3)cc1` (stereo not given), -5.5%; in that of `CCOC(=O)C1C=NC([N+](=O)[O-])=C1Br` (stereo not given), 24.8%.

On to `Clc1ccc(Nc2ncco2)cc1Cl`, for which the growth inhibition is -15.2%. In the case of `O=[N+]([O-])c1nccn1CCC[n+]1ccc2ccccc2c1`, the growth inhibition is -7.7%. As for `CCCCCCCCCCCCCCCc1c(NC(C)(CC)[P+](=O)O)c(=O)n(C)n1C` (stereo not given), the growth inhibition is -32.5%. As for `C=CCCCCCCCCCCCCCCC`, the growth inhibition was -26.9%. As to `CCOc1cc2c(cc1Cc1ccc3c(c1)OCO3)OCO2`, the growth inhibition was -11.8%. In the case of `Cc1ccc(S(=O)(=O)C2(NC(=O)C3CC3)CC2)cc1` it was -12.1%.

With `CCCCCCCCCC(O)CCCC(O)C(O)CCCCCCC(=O)O` (stereo not given), the growth inhibition is 15%.

For `Cc1ccc2[nH]c(=S)[nH]c(=S)c2c1`, the growth inhibition was 5%.

Consider `CC(C)(Cl)C1CCC(CC(Cl)(Cl)Cl)CC1` (stereo not given), for which the growth inhibition was -16.4%.

With `O=C(NCC1CC1)NC(=O)c1ccccc1F`, the growth inhibition was -34.6%.

Turning to `Cc1ccc(NC(=O)c2ccc(C)c(N)c2)c(C)c1`, the growth inhibition is -21.2%. In the case of `O=C(C[n+]1ccccc1-c1ccccn1)c1ccc(-c2ccccc2)cc1` it was 10.7%; in that of `NCc1ccccc1[N+](=O)[O-]`, 6.2%; in that of `CCOC(=O)C1Cc2ccccc2OC1=O` (stereo not given), -15.2%. In the case of `O/N=C1\CC2(N3CCOCC3)CCC1(c1ccccc1)CC2` it was -12.3%; in that of `O=[N+]([O-])c1ccc(Cl)c(C=NC23CC4CC(CC(C4)C2)C3)c1`, -24.8%; in that of `O=c1[nH]cnc2c1ncn2C1CCC(CO)O1` (stereo not given), 14.6%. Turning to `O=C(/C=C/c1ccccc1)CC(=O)c1ccccc1.O=C(/C=C/c1ccccc1)CC(=O)c1ccccc1.[Cu]`, the growth inhibition is -10.7%. In the case of `COc1cc(Cl)ccc1NC(=O)Oc1ccc(-c2ccccc2)cc1Cl` it was 99.5% (active). In the case of `S=c1sc2c(Cl)ncnc2n1-c1ccccc1` it was 24.4%; in that of `CCCOC(=O)C(OC(=O)c1ccccc1)C(OC(=O)c1ccccc1)C(=O)OCCC` (stereo not given), 0.1%. On to `O=C(O)C(CO)N=Cc1nc(-c2ccccc2)oc1O` (stereo not given), for which the growth inhibition is 6.05%.

In the case of `CC(C)[C@@H]1CC[C@@H](C)C[C@H]1N`, the growth inhibition is 7.8%. Turning to `CCOC(=O)Cn1c(C(F)(F)F)nc2nc(Cl)c(Cl)nc21`, the growth inhibition was -22.9%. As for `COc1ccccc1NC(=O)C1=C(C)NC(C)=C(C(=O)Nc2ccccc2OC)C1c1ccccc1Cl`, the growth inhibition was -4.4%.

The values above are taken from PubChem BioAssay (NCI).
